Bioassay records deposited in PubChem by National Center for Advancing Translational Sciences (NCATS).
PTAP TSG101 blk: blocks PTAP/TSG101 interaction to inhibit HIV-1 budding; Fluorescence polarization, FITC-PTAP peptide / Tsg101 binding; Potency, µM (doses to about 115 µM), actives largely listed as inhibitors; 340,000 tested, under 10 active; active = well fitted inhibition curve with a large enough effect in the main read-out, with a control signal flat, not every such curve was filed as active; inconclusive = small, poorly fitted or top-dose-only effect, or effect the other way, or a change in a side signal; inactive = no such curve, though single readings can be large or run the other way
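Tsg101 binding domain (10 uM final) was mixed with compound and a FITC-labeled PTAP peptide (50 nM final) in HEPES pH 7.5 buffer with NaCl, Tween 20, EDTA and TCEP; fluorescence polarization was read after 20 min at r.t.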
DRD3 antagonist: antagonists of human D3 dopamine receptor; max response, negative = inhibition, %; P35462; hit rate 2.5% among 360,000; AID 652054; D3R cells, DiscoveRx beta-arrestin luminescence, antagonist mode; stronger effect = lower value; in the data active = max response below about -50%; inconclusive = no clear call, values can overlap the other calls
Target sequence (P35462 whole entry, looked up): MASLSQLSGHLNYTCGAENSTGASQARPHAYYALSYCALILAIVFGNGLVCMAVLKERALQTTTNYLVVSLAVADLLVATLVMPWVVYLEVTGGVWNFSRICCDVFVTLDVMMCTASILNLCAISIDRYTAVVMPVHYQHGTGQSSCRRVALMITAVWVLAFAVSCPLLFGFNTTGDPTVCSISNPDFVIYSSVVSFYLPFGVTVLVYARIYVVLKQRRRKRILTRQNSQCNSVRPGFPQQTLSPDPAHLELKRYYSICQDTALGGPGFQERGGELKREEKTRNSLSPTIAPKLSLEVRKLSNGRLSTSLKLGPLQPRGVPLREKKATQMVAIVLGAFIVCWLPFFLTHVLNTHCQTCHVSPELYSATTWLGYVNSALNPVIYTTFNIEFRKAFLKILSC
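Cells plated overnight at 1500 cells/well, then exposed to library compounds with dopamine controls for 90 minutes at 37 degrees C. DiscoveRx reagent added for 30–60 minutes at room temperature; luminescence read, quantitative HTS format.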
Rango complex inh: Rango-importin beta binding inhibition. Q14974. Rango CFP/YFP FRET sensor + importin beta, 45 min. Potency, µM (highest dose often 92.2 µM). hit rate 0.031% among 340,000. AID 540263; also: nearly all actives have a fitted effect of over 15% in size
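FRET biosensor Rango (snurportin 1 IBB between N-terminal EYFP and C-terminal Cerulean), 50 nM in PBS/1 mM DTT/0.02% Tween-20/0.1% BSA, preincubated 5 min RT with compound; 0.125 microM importin beta added, 45 min RT, CFP/YFP FRET ratio read.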
D3 ag: agonists of human D3 dopamine receptor; P35462; D3R DiscoveRx beta-arrestin cells, luminescence, 90 min; max activation, %; hit rate 0.58% among 410,000; AID 652048; in the data active = max activation above about 30%
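Cells at 1500/well, incubated overnight, then treated with pinned compounds (dopamine as control) for 90 min at 37 degrees C. DiscoveRx reagent added for 30 - 60 minutes at room temperature; luminescence read.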
Rango release inh: inhibition of RanGTP-driven Rango-importin beta dissociation; Biochemical FRET Rango-importin beta, RanGTP-induced dissociation; O95149+P62826; Potency, µM (top dose mostly 46.1 µM); hit rate 0.071% among 340,000; also: nearly all actives have a fitted effect of over 45% in size
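Two FRET readings bracket the reaction: one 5 min after compound meets Rango–importin beta, another 45 min after RanGTP-RCC1 (0.6 uM Ran, 0.2 uM RCC1, 2 mM GTP) is added. Only the second defines inhibition.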
MmCpn inh: blocks the Methanococcus maripaludis chaperonin Mm-Cpn. purified Mm-Cpn ATPase, ADP Transcreener TR-FRET. hit rate 0.031% among 330,000. AID 504842. Potency, µM (highest dose often 76.9 µM), most hits filed as inhibitors; active = well fitted inhibition curve with a large enough effect; inconclusive = small, poorly fitted or top-dose-only effect; also: nearly all actives have a fitted effect of over 80% in size
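ATP (10 uM final) was added to archaeal chaperonin (25 nM final) after 10 min exposure to test compound at 37°C; after 30 min further incubation, ADP was detected by competitive TR-FRET.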
Numbers stand for hits; . = inactive; ? = inconclusive; / = not tested or not shown; ! = repeats disagree. An excerpt weighted towards active compounds, which were near 2.9% of everything screened. Unless noted, calls follow the shape of the full dose curve.

SMILES	PTAP TSG101 blk	DRD3 antagonist	Rango complex inh	D3 ag	Rango release inh	MmCpn inh
COC(=O)CN1C(c2ccc(OC)cc2)=Nc2ccc(Cl)cc2C1c1ccccc1 (stereo unspecified)	.	-60.0	.	.	.	.
CC(C)NC(=O)N(C)C[C@@H]1Oc2c(NC(=O)Nc3ccccc3)cccc2C(=O)N([C@H](C)CO)C[C@H]1C	.	.	.	.	.	.
COc1ccc(/C=C/C(=O)O)cc1S(=O)(=O)NCc1ccccc1	.	.	.	36	.	.
CCN1CCN(c2nc(Nc3ccc(C)c(C)c3)nc(N)c2[N+](=O)[O-])CC1	.	-83	.	.	.	.
CC(C)c1ccc(OCCCCN2CCCCC2)cc1	.	-88.0	.	.	.	.
Cc1nc(N2CCN(S(=O)(=O)c3ccc(Br)cc3)CC2)c2c(C)c(C)sc2n1	.	-55	.	.	.	.
CC(C)C[C@@H](CN1CCCC1CN1C(=S)NC[C@@H]1Cc1ccccc1)N1C[C@H](Cc2ccccc2)N(CC2CCCCCC2)C1=S (stereo partly specified)	/	.	/	.	/	/
CCCCn1nnnc1C(c1ccccc1)N1CCN(CC)CC1 (stereo unspecified)	/	.	/	.	/	/
COc1ccc(-c2cc(C(=O)Nc3c(C)nn(Cc4ccc(F)cc4)c3C)no2)cc1OC	/	/	/	.	/	/
Cc1cccn2c(=O)c(C=NCc3ccccc3)c(NCCO)nc12	.	-72	.	.	.	.
COc1cccc(NC(=O)OCCN2CCN(Cc3ccccc3)CCC2=O)c1	.	.	.	44.0	.	.
COc1ccc(OC)c(NC(=O)c2cc3cc(C)ccc3n2C)c1	/	/	/	.	/	/
O=[N+]([O-])c1ccc(O)c(NC(=S)Nc2ccccc2)c1	.	-78	.	.	.	.
Fc1ccc(-c2csc3ncnc(N4CCc5ccccc5C4)c23)cc1	.	.	.	46.4	.	.
COc1cc(CN2CCC(C(=O)NC(c3ccc(F)cc3)c3ccc4ccccc4n3)CC2)cc(OC)c1 (stereo unspecified)	/	-68	/	.	/	/
COc1cccc(-c2nc(CS(=O)(=O)CC(=O)NCCc3ccc(Cl)cc3)c(C)o2)c1	/	/	/	.	/	/
OCCNCC(O)Cn1ccc2ccccc21 (stereo unspecified)	.	-52	.	.	.	.
CC(N)c1csc(NC(=O)Nc2cccc(C(F)(F)F)c2)n1 (stereo unspecified)	/	-54	/	.	/	/
Cc1cc(/C=C2/C(=O)NN(c3ccccc3)C2=O)c(C)n1-c1ccc(O)cc1	.	.	.	.	.	.
COCCN(C(=O)CCC(=O)Nc1nccs1)C(C(=O)NC(C)(C)C)c1ccc(C)cc1 (stereo unspecified)	.	.	.	38	.	.
CCN1C(=O)C(O)(CC(=O)c2ccc3c(c2)OCCO3)c2ccccc21 (stereo unspecified)	.	.	.	.	.	.
COc1ccccc1C1C([N+](=O)[O-])=CC([N+](=O)[O-])=CN1C (stereo unspecified)	.	.	?	.	.	.
O=C(CO)[C@@H](O)[C@H](O)[C@H](O)CO	/	/	/	.	/	/
CCCc1cc(=O)oc2c3c(ccc12)OCN(Cc1ccc(OC)cc1)C3	/	/	/	.	/	/
Cc1cn([C@H]2C[C@H](O)[C@@H](CNC/C=C/c3ccccc3[N+](=O)[O-])O2)c(=O)[nH]c1=O	/	.	/	74	/	/
SMILES	PTAP TSG101 blk	DRD3 antagonist	Rango complex inh	D3 ag	Rango release inh	MmCpn inh
CCN1CCN(c2c(S(=O)(=O)c3ccc(C)c(C)c3)cnc3cc(OC)c(OC)cc23)CC1	/	/	/	.	/	/
COc1ccc(C2NC(=S)NC(C)=C2C(=O)c2ccccc2)cc1OC (stereo unspecified)	.	.	.	.	.	.
COc1ccc(OC(C)C(=O)N(C)Cc2nc(-c3ccc(OC)cc3)no2)cc1 (stereo unspecified)	.	.	.	40	.	.
NS(=O)(=O)c1ccc(N2N=C(c3ccccc3)CC2c2cccc(F)c2)cc1 (stereo unspecified)	.	.	.	.	.	.
O=C(NC(c1ccccc1)c1ccc2ccccc2n1)C1CCN(Cc2ccc(Oc3ccccc3)cc2)CC1 (stereo unspecified)	/	?	/	.	/	/
O=c1c(-c2c(O)cc(O)c3c2O[C@H](c2ccc(O)cc2)CC3)c(-c2ccc(O)cc2)oc2cc(O)cc(O)c12	.	.	.	.	.	35µM
C=C1C(=O)OC2C=C(CO)C3OC3C3OC3(C)CC(OC(=O)/C(=C/C)COC(C)=O)C12 (stereo unspecified)	.	-81	.	.	.	/
C[C@@H](CN1CCC[C@H]1CN1C(N)=NC[C@@H]1Cc1ccccc1)N1C[C@@H](Cc2ccccc2)N(CCc2ccc(Cl)c(Cl)c2)C1=N	.	-53.1	.	.	.	.
CN(C)CCCC(C)(O)C(Cc1ccccc1)c1ccccc1 (stereo unspecified)	.	-57.6	.	.	.	.
O=C(c1cccnc1)N1CCN(CCCc2ccccc2)CC1	.	.	.	52	.	.
COc1ccccc1N1CCN(Cc2cccc(OC)c2OC)CC1	.	.	.	.	.	.
O=C(/C=C/c1ccncc1)c1ccc(NC(=O)c2ccccc2F)cc1	.	-66.5	?	.	.	.
Cc1ccc(CN2CCN(CC(C)C)C(CCO)C2)s1 (stereo unspecified)	.	.	.	.	.	.
O=c1cc(O)nc(SCc2ccc(Cl)cc2)[nH]1	.	.	.	.	.	.
COc1ccc(-c2cc3ccccc3n2CC(O)CN2CCCCC2)cc1 (stereo unspecified)	.	-87	.	.	.	.
C/C(=N\NC(=O)c1ccc2c(c1)OCO2)c1ccc2c(c1)OCO2	.	-55	.	.	.	.
O=S(=O)(c1ccc2c(c1)OCCO2)N1CCC(c2nc3ccc(Cl)cc3[nH]2)CC1	/	?	.	.	.	.
CCCCC(c1nnnn1CCOC)N1CCN(Cc2ccccc2)CC1 (stereo unspecified)	.	-80.4	.	.	.	.
COc1ccc(Cn2nnc(C(=O)Nc3cc(OC)ccc3OC)c2N)cc1	/	/	/	.	/	/
O=C(CSc1nn(-c2ccccc2)c(=S)s1)Nn1cnnc1	.	-85	.	.	.	.
CCc1cccc(NC(=O)Cn2c(=O)n(Cc3ccccc3)c(=O)c3c2c2cc(OC)ccc2n3C)c1	/	/	/	.	/	/
COc1ccc(N2CCN(c3cc(C)c4ccc(C)cc4n3)CC2)cc1	.	.	.	.	.	.
CCOc1ccccc1NC(=O)Cn1c(=O)nc(-c2ccccc2F)c2cc(Cl)ccc21	/	/	/	.	/	/
CCOc1ccc(CCNC(=O)c2cccc(Nc3nc4ccccc4nc3-n3nc(C)cc3C)c2)cc1OCC	/	/	/	.	/	/
CCCSC1=N/C(=C\c2ccc3c(c2)OCO3)C(=O)S1	.	.	?	.	?	.
O=C(Nc1nccs1)c1nc[nH]c1C(=O)N1CCN(c2ccccc2)CC1	.	.	.	31	.	.
COCCn1c(SCC(=O)NNC(=O)c2cc(Cl)ccc2OC)nnc1-c1ccncc1	.	-100.3	.	.	.	.
